About 2,400 (0.67%) of roughly 360,000 compounds were called active. What follows is part of a selection rich in actives, with near analogues and random picks from the rest. A number with no mark means an inactive call.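 The calls were made as follows: active = compounds whose normalised, plate-corrected inhibition of enzyme fluorescence in the single-dose primary screen is 50% or more; inactive = the rest.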
Each molecule was assayed against Fatty acid synthase (Homo sapiens) (UniProt P49327) (assay: inhibition of human FAS-TE enzyme activity – biochemical, fluorescence intensity, uHTS, primary screen (AID 602261;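 also: 0% = DMSO with enzyme and 100% = substrate without enzyme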)). Conditions: recombinant FAS-TE, OMFH fluorogenic substrate, fluorescence endpoint; at 15 µM; active compounds read high.
Chain of Fatty acid synthase (Homo sapiens) (P49327 whole entry, looked up): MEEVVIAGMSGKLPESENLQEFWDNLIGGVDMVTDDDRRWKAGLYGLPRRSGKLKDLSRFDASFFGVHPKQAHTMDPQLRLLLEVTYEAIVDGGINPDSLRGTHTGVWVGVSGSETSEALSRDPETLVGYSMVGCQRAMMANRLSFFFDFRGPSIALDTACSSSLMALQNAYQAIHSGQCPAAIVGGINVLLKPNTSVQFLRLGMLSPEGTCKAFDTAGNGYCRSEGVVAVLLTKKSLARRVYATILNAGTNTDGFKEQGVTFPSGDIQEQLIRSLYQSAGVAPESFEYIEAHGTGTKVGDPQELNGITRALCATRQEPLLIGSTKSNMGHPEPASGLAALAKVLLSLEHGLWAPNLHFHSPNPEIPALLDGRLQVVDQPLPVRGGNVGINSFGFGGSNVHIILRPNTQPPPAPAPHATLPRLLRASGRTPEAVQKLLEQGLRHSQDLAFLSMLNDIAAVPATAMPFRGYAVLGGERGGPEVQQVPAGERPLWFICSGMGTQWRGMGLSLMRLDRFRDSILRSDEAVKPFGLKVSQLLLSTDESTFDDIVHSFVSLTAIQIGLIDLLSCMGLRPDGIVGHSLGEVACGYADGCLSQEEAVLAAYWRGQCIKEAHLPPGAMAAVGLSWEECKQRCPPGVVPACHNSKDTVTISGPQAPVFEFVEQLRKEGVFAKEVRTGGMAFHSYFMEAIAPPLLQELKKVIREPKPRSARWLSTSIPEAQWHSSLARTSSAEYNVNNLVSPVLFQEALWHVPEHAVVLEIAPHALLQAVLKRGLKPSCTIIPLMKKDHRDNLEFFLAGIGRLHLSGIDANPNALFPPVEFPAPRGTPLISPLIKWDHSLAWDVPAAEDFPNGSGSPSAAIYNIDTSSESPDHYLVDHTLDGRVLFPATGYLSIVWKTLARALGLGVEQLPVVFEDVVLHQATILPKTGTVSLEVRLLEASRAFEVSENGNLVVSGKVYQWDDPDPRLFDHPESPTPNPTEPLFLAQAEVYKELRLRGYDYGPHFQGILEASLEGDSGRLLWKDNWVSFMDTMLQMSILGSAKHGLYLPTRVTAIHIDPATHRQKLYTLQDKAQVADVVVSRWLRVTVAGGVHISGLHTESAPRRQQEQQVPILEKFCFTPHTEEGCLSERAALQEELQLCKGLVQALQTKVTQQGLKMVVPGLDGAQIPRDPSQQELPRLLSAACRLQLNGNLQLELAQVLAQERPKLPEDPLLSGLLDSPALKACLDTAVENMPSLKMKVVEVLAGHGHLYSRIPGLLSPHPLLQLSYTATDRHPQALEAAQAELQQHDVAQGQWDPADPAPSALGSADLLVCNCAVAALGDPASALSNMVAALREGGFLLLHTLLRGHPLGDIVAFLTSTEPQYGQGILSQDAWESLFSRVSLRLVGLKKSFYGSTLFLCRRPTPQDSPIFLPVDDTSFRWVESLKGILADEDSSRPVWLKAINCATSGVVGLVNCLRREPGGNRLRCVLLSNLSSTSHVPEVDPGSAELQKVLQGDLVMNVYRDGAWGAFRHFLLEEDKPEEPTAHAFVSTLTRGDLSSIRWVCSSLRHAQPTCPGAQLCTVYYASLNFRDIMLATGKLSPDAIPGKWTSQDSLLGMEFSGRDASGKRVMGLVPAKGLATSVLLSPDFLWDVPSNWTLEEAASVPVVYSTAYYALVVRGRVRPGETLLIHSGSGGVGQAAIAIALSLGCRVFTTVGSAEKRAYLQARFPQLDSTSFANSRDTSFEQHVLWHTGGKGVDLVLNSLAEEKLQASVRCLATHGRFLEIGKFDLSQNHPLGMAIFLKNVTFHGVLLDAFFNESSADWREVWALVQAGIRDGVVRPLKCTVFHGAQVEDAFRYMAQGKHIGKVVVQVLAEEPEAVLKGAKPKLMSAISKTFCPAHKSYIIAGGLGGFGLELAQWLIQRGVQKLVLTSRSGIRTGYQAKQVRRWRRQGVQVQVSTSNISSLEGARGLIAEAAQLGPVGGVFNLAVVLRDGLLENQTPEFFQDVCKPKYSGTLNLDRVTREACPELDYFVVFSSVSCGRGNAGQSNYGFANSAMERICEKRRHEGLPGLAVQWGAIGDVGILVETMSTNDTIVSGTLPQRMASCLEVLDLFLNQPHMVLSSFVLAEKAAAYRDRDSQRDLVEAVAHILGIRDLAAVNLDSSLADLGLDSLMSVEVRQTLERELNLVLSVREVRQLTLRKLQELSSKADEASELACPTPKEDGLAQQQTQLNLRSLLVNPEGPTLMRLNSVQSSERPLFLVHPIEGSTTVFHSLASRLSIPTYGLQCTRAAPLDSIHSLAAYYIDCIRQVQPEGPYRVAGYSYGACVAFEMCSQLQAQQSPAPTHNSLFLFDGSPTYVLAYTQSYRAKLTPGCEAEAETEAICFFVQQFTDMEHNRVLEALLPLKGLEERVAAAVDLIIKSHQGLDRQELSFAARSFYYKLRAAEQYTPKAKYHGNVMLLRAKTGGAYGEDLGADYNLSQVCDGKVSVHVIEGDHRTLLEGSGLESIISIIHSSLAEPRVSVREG

Going from `O=C(CN1CCC(NC(=O)Nc2ccccc2)CC1)Nc1cccc([N+](=O)[O-])c1` to `O=C(NCc1ccco1)/C(=C/c1cccc([N+](=O)[O-])c1)NC(=O)c1ccco1`, the inhibition rises from 1.8% to 38.7%.

Going from `CCc1ccc(NC(=O)N2CCc3ccccc3C2)cc1` to `COc1ccccc1C1CCN(C(=S)Nc2ccc(Br)cc2)CC1`, the inhibition rises from 4.2% to 31%.

First: N#CCC(=O)N/N=C/c1ccc(SCC(=O)Nc2ccccc2)o1
Second: Cc1occc1C(=O)N/N=C/c1ccc(-c2cccc([N+](=O)[O-])c2)o1
The inhibition of the first is lower: -2.5% for the first, 20.7% for the second.

First: CCC1CCCCN1CCCNC(=O)c1cc2c(Cl)nc3ccccc3c2s1 (stereo not drawn)
Second: CCCCc1nc2cc(C(=O)NCCc3cnn(C)c3)ccc2o1
The inhibition of the first is lower: -5.7% for the first, -2.8% for the second.

First: COc1cc(C2C(C(=O)c3cccs3)=C(O)C(=O)N2CCN2CCOCC2)ccc1OCCC(C)C (stereo not drawn)
Second: COc1ccc(C(=O)N(C)CC(O)c2ccccc2)cc1OC1CCN(C(C)=O)CC1 (stereo not drawn)
The inhibition of the first is higher: 0.8% for the first, 0.7% for the second.

First: CC/C(Cc1ccccc1)=N/NC(=O)CCn1nnc2ccccc21
Second: CCOC(=O)c1nnn2c1nc(N1CCN(c3ccccc3)CC1)c1ccccc12
The inhibition of the first is lower: -8.1% for the first, 19.9% for the second.

Compared with `Cc1noc(C)c1C(=O)N1CCC1(C)C(=O)NS(=O)(=O)c1ccc(C#N)cc1` (stereo not drawn), `CC1(C(=O)NS(=O)(=O)c2ccc(C#N)cc2)CCN1C(=O)CC1CCCC1` (stereo not drawn) is higher in inhibition: -9% for the first, 4.2% for the second.

Going from `O=C1CCC/C(=N\NC(=O)NC2CCCCC2)C1` to `Cc1cc(C(F)F)nn1CC(=O)NC1CCCCCC1`, the inhibition falls from -1% to -5.3%.

Compared with `COc1cccc(-n2nc(C(=O)N3CCN(Cc4ccccc4)CC3)c3ccccc3c2=O)c1`, `Cc1ccc(S(=O)(=O)N2CCN(C(=O)c3ccccc3-c3nc4ccccc4s3)CC2)c(C)c1` is higher in inhibition: 3.5% for the first, 15.3% for the second.

Going from `CCOC(=O)N1CCN(Cc2nc3cc(NC(C)=O)ccc3n2C)CC1` to `COc1ccc2nc(N3CCN(C(=O)c4ccc([N+](=O)[O-])o4)CC3)sc2c1`, the inhibition rises from -7% to 10.7%.

First: CCOC(=O)CSC1=N/C(=C/c2ccc(-n3cncn3)cc2)C(=O)N1C(C)=O
Second: CCCn1c(N)c(C(=O)CSc2nc3ccccc3c(=O)n2-c2ccc(OC)cc2)c(=O)[nH]c1=O
The inhibition of the first is lower: -6.6% for the first, -0.6% for the second.

Compared with `Cc1c(Cl)c([N+](=O)[O-])nn1Cc1ccc(C(=O)N/N=C\c2cc(Cl)ccc2O)o1`, `Cc1cc([N+](=O)[O-])nn1Cc1ccc(F)cc1` is lower in inhibition: 36.1% for the first, -0.9% for the second.

Compared with `Cc1ccc(S(=O)(=O)Nc2ccc3c(c2)C(=O)N([C@H](C)CO)C[C@@H](C)[C@@H](CN(C)C(=O)Nc2cccc4ccccc24)O3)cc1`, `Cc1noc(C)c1NC(=O)Nc1ccc2c(c1)C(=O)N([C@H](C)CO)C[C@H](C)[C@@H](CN(C)C(=O)Nc1ccccc1)O2` is lower in inhibition: -2.7% for the first, -5.3% for the second.

First: Fc1ccc2nc(Nc3nc4c(s3)CCCC4)sc2c1
Second: O=C(Nc1nnc(SCc2c(Cl)cccc2Cl)s1)C1CCCO1 (stereo not drawn)
The inhibition of the first is higher: 7.4% for the first, 0.2% for the second.

Compared with `CSc1ccccc1NC(=O)c1cnc2sc(C)cn2c1=O`, `Cc1ccc(S(=O)(=O)n2cnc3ccccc32)c(C)c1` is lower in inhibition: 4.9% for the first, -4.2% for the second.

Going from `O=[N+]([O-])c1cc([N+](=O)[O-])c(Oc2cc(F)cc(F)c2F)cc1NN1CCCCC1` to `COc1ccc(OC)c(NC(=O)c2cc(-c3cc(F)ccc3OCC3CCCO3)n[nH]2)c1` (stereo not drawn), the inhibition rises from 11.3% to 22.4%.

First: Cc1c(C(=O)NC(C)C2CC3CCC2C3)cccc1[N+](=O)[O-] (stereo not drawn)
Second: Cc1cccc(C(=O)OCC(=O)NC(C)C2CC3CCC2C3)c1O (stereo not drawn)
The inhibition of the first is lower: 11.2% for the first, 20.1% for the second.

Compared with `COc1ccc(CN2C(CC(=O)Nc3cccnc3)c3ccc(C(F)(F)F)cc3S2(=O)=O)cc1` (stereo not drawn), `COc1ccc(CCCNC(=O)C2Cc3c(-c4cccc(C(N)=O)c4)ccnc3O2)cc1` (stereo not drawn) is lower in inhibition: 14.3% for the first, 1.7% for the second.

Going from `Cc1noc(C)c1NC(=O)Nc1cccc2c1O[C@H](CN(C)S(=O)(=O)c1c(C)noc1C)[C@@H](C)CN([C@H](C)CO)C2=O` to `Cc1noc(C)c1C(=O)NC(C)c1ccc2c(c1)OCO2` (stereo not drawn), the inhibition falls from 3.4% to -5.5%.

Compared with `O=S(=O)(NCCCCCCNS(=O)(=O)c1c(F)cccc1F)c1ccc2c(c1)OCCO2`, `Cc1ccc(S(=O)(=O)NCC(=O)N(CC(=O)NCC2CCCO2)c2cccc(F)c2)cc1` (stereo not drawn) is lower in inhibition: 3.8% for the first, -4.4% for the second.

First: COCCSc1nnc(NC(=O)c2cc(OC)c(OC)cc2[N+](=O)[O-])s1
Second: CCc1ccccc1OCC(=O)Nc1nnc(C2CC2)s1
The inhibition of the first is lower: -10.4% for the first, -9.2% for the second.

Compared with `O=S(=O)(Cc1noc(-c2ccc(OC(F)(F)F)cc2)n1)c1ccc(F)cc1`, `Cn1c(=O)n(C)c2cc(NS(=O)(=O)c3ccc(F)cc3)ccc21` is lower in inhibition: 15.8% for the first, -7.3% for the second.

Going from `CC(C)Oc1ccc(CCc2n[nH]c(=S)n2Cc2ccccc2)cc1` to `COc1cc(-c2n[nH]c(=S)n2Cc2ccccc2)cc(OC)c1OC`, the inhibition falls from 19.3% to -3.4%.

Going from `O=C(Nc1cccc(S(=O)(=O)N2CCOCC2)c1)C12CC3CC(CC(C3)C1)C2` to `O=C(Nc1ccc(S(=O)(=O)N2CCOCC2)cc1)C1CCN(S(=O)(=O)c2ccc(Cl)cc2)CC1`, the inhibition rises from 9.3% to 28.3%.

Going from `COc1ccc(/C=C(/NC(=O)c2ccco2)C(=O)Nc2ccc(C(C)=O)cc2)cc1` to `Cc1ccc(NC(=O)/C(=C\c2ccccc2)NC(=O)c2ccco2)cc1`, the inhibition rises from -1.1% to 0%.

First: O=C(NCc1ccco1)/C(=C/c1ccco1)NC(=O)c1ccccc1
Second: O=C(NCc1ccco1)c1ccc([N+](=O)[O-])cc1Cl
The inhibition of the first is lower: -4.1% for the first, 5.6% for the second.

Going from `O=C(/C=C/c1ccc([N+](=O)[O-])cc1)NCCSCc1ccco1` to `O=C(NCCO)c1cccc(-c2cccc3nccn23)c1`, the inhibition falls from 9.8% to -6.3%.

Compared with `CCC1CCC/C1=N\NC(=O)c1ccc(Cl)cc1` (stereo not drawn), `CCCCN1C(=O)CCC(C(=O)O)C1c1ccc(OC)cc1` (stereo not drawn) is lower in inhibition: -4.6% for the first, -7.9% for the second.

First: CCN(CC)S(=O)(=O)c1ccc2[nH]c(=O)cc(C(=O)N(C)C3CCS(=O)(=O)C3)c2c1 (stereo not drawn)
Second: CCOc1ccc(Br)cc1S(=O)(=O)Nc1cccc(S(=O)(=O)N(CC)CC)c1
The inhibition of the first is lower: 0% for the first, 22.7% for the second.

First: Cc1cccc(Nc2nc3c(S(=O)(=O)c4ccccc4)nnn3c3ccccc23)c1C
Second: COc1ccccc1-n1cnc2cc(NS(=O)(=O)c3ccccc3)ccc21
The inhibition of the first is lower: -3.1% for the first, 0.1% for the second.

First: OC(CN1C2=NCCCN2c2ccccc21)c1ccc(Br)cc1 (stereo not drawn)
Second: CCOc1ccc(Br)cc1S(=O)(=O)Nc1ccc(S(=O)(=O)Nc2cc(C)on2)cc1
The inhibition of the first is higher: -4.6% for the first, -8.8% for the second.

Compared with `CC(NC(=O)c1ccco1)c1ccc2c(c1)OCO2` (stereo not drawn), `Cc1ccc(S(=O)(=O)/N=C(/Nc2ccccn2)c2ccc(Cl)cc2)cc1` is higher in inhibition: -6.5% for the first, 2.1% for the second.

Compared with `CCN1CCN(c2sc(S(C)(=O)=O)nc2S(=O)(=O)c2ccc(Cl)cc2)CC1`, `Cc1nnsc1S(=O)(=O)Cc1ccccc1Cl` is lower in inhibition: -2.8% for the first, -6.8% for the second.

First: CC(=O)N(Cc1cccs1)C1CCOC(C)(C)C1 (stereo not drawn)
Second: Cc1ccc(S(=O)(=O)/N=C(/Nc2ccc3[nH]c(=O)[nH]c3c2)c2ccccc2)cc1
The inhibition of the first is higher: -7.2% for the first, -11.9% for the second.

In the case of `O=C(Nc1cccc([N+](=O)[O-])c1)N1CCc2ccccc2C1`, the inhibition is reported as 52.5% (active).
`O=[N+]([O-])c1c(NCCO)cc(Sc2nc3ccccc3s2)c2nonc12` was tested, and the inhibition was 83.1% (active).
`Cc1cc(C)c(C2C3=C(Nc4c2c(C)nn4-c2ccccn2)c2ccccc2C3=O)c(C)c1` (stereo not drawn) was tested, and the inhibition was 68.9% (active).
In the case of `CC1(C(=O)NS(=O)(=O)c2ccc(C#N)cc2)CCN1C(=O)c1ccc(C2CCCCC2)cc1` (stereo not drawn), the inhibition is reported as 62.6% (active).
In the case of `CCOC(=O)N1CCN(Cc2nc3ccc([N+](=O)[O-])cc3c(=O)n2-c2cccc(OC)c2)CC1`, the inhibition is reported as 72.4% (active).
In the case of `Cc1cc(C(=O)N/N=C/c2cc([N+](=O)[O-])cc(C)c2O)n[nH]1`, the inhibition is reported as 65.7% (active).
In the case of `COc1ccc2nc(Nc3nc4cc5c(cc4s3)OCCO5)sc2c1`, the inhibition is reported as 66.6% (active).
With `COC(=O)c1cc(C(=O)NC(C)C2CC3CCC2C3)cc([N+](=O)[O-])c1` (stereo not drawn) the inhibition was 50.5% (active).
`Cc1noc(C)c1NC(=O)Nc1cccc2c1O[C@H](CN(C)C(=O)Nc1ccccc1)[C@@H](C)CN([C@H](C)CO)C2=O` was tested, and the inhibition was 55.4% (active).
With `O=C(Nc1nnc(SCc2ccccc2Cl)s1)c1cccc([N+](=O)[O-])c1` the inhibition was 58.6% (active).
With `CC(C)Oc1ccc(Cc2n[nH]c(=S)n2Cc2ccccc2)cc1Cl` the inhibition was 57% (active).
With `O=C(NCc1ccco1)/C(=C\c1cccc([N+](=O)[O-])c1)NC(=O)c1ccco1` the inhibition was 51.4% (active).
With `O=C(Nc1ccc2ccccc2c1)/C(=C/c1cccc(Br)c1)NC(=O)c1ccco1` the inhibition was 52.3% (active).
For `O=C(/C=C/c1cccc([N+](=O)[O-])c1)NCCSCc1ccco1`, the inhibition was 55.4% (active).
`Cc1ccc(S(=O)(=O)c2nnn3c2nc(N2CCN(c4ccccn4)CC2)c2ccccc23)cc1` was tested, and the inhibition was 65.9% (active).
`CC(NC(=O)Nc1cccc([N+](=O)[O-])c1)c1ccc2c(c1)OCO2` (stereo not drawn) was tested, and the inhibition was 83.4% (active).
`O=C(Nc1ccccc1)c1nnsc1S(=O)(=O)c1ccc(Cl)cc1` was tested, and the inhibition was 69.7% (active).
In the case of `CC1(C)CC(=O)c2c(n(S(=O)(=O)c3ccccc3)c3ccc(NS(=O)(=O)c4ccccc4)cc23)C1`, the inhibition is reported as 79.6% (active).
For `Cc1ccc(S/C(=N\S(=O)(=O)c2ccc(Cl)cc2)c2ccccc2)cc1`, the inhibition was 57.1% (active).
In the case of `CCOc1ccc(Br)cc1S(=O)(=O)Nc1ccc(C(=O)OC(C)C(=O)N(C)c2ccccc2)cc1` (stereo not drawn), the inhibition is reported as 53.8% (active).

Reference: PubChem BioAssay AID602261 (Sanford-Burnham Center for Chemical Genomics, 2012)
